The text below walks through data of PubChem BioAssay (EPA / NIEHS).

Each structure is given as a SMILES string. Results filed as inconclusive are left out. The source made the active and inactive calls. Rule for the calls, unless noted: active = hit-call score of the fitted dose curve at least 0.9, where 1 is the maximum; inactive = score below 0.9.

The term AC50 denotes the concentration at which the activity in the assay is half-maximal.

The nature of assay [1]: CCTE_Mundy_HCI_Cortical_Synap_Neur_Matur_NeuronCount: CCTE's Synaptogenesis and Neurite Maturation Assay in rat cortical cells for Neuron Count, Mundy Lab (AID 2284242; active = hit-call score of the fitted dose curve at least 0.9, where 1 is the maximum;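 for AC50: neuron number from Hoechst nuclei and MAP2 staining by high-content imaging; hits reduce neuron count versus DMSO baseline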). The essentials:
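Cortical cells from rat are plated, treated with AraC at DIV 5, and exposed to test chemicals with a media change at DIV 7. At DIV 12 they are fixed and immunostained (MAP2, synaptophysin), and imaged neuron counts are compared against DMSO controls.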

The nature of assay [2]: IUF_NPC5_oligodendrocyte_differentiation_120hr: Leibniz Research Institute for Environmental Medicine (IUF) 120-hour Oligodendrocyte Differentiation Assay (NPC5) (AID 2284304; active = hit-call score of the fitted dose curve at least 0.9, where 1 is the maximum;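 note: primary human fetal neural progenitor spheres plated to migrate and differentiate; share of O4-positive cells among Hoechst nuclei found by CNN image analysis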). A digest of the protocol: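 Human fetal neural progenitor spheres (0.3 mm) plated on poly-D-lysine/laminin in N2 differentiation medium and exposed for 120 h at 7 concentrations, with half-medium renewal at day 3. O4-positive cells identified by CNN, expressed as percent of Hoechst nuclei.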

The nature of assay [3]: TAMU_PeakParms_SingleDonor1434_Asystole: Texas A&M University (TAMU) 1.5-hr Human Induced Pluripotent Stem Cell (iPSC)-derived Cardiomyocytes Calcium (Ca+2) Flux Assay for Cardiotoxicity: Asystole (quiescence of beating) (AID 2284328; active = hit-call score of the fitted dose curve at least 0.9, where 1 is the maximum). The essentials: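 Human iPSC-derived cardiomyocytes (donor 1434) were exposed to 0.2, 1, 10 and 100 uM compound in 0.5% DMSO for 90 min at 37C. Ca2+-dye fluorescence gave average peak frequency; POD is EC95, a 95% beat-rate drop versus DMSO.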

Read-out in assay [4]: Tumor necrosis factor receptor superfamily member 6 (Homo sapiens) (UniProt P25445)
Kind of assay: LTEA_HepaRG_FAS: Life Technologies and Expression Analysis (LTEA) Assay for Fas cell surface death receptor (FAS) using HepaRG (AID 2283447). As to conditions: mRNA level, 48 h; actives raise or lower the signal. The essentials:
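Differentiated human HepaRG cells, pre-cultured 48 h, were exposed in duplicate for 48 h to 8-point half-log concentrations (top 100 uM, 0.5% DMSO) in serum-free induction medium; FAS mRNA measured by qRT-PCR, normalized to ACTB/GAPDH/POLR2A, bidirectional fit versus DMSO.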

Read-out in assay [5]: Fatty acid synthase (Homo sapiens) (UniProt P49327)
Kind of assay: LTEA_HepaRG_FASN: Life Technologies and Expression Analysis (LTEA) Assay for Fatty Acid Synthase (FASN) using HepaRG (AID 2283448). The settings on record: mRNA level, 48 h; actives raise or lower the signal. A digest of the protocol: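 Cells were plated, cultured 48 h, switched to serum-free induction medium, then dosed in duplicate (max 100 uM, half-log dilutions, 0.5% DMSO) for 48 h. RNA was then isolated and FASN quantified by qRT-PCR.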

Read-out in assay [6]: Cyclin Dependent Kinase Inhibitor 1A (CDKN1A), CDKN1A (gene 1026)
Kind of assay: LTEA_HepaRG_CDKN1A: Life Technologies and Expression Analysis (LTEA) Assay for Cyclin Dependent Kinase Inhibitor 1A (CDKN1A) using HepaRG (AID 2283450). The settings on record: mRNA level, 48 h; actives raise or lower the signal. A digest of the protocol: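 Differentiated HepaRG cells in serum-free induction medium, exposed 48 h in duplicate to eight half-log concentrations up to 100 uM in 0.5% DMSO. mRNA measured by TaqMan qRT-PCR, normalized to ACTB, GAPDH, POLR2A; bidirectional fit versus DMSO.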

Read-out in assay [7]: Cyclin D1 (CCND1), CCND1 (gene 595)
Kind of assay: LTEA_HepaRG_CCND1: Life Technologies and Expression Analysis (LTEA) Assay for Cyclin D1 (CCND1) using HepaRG (AID 2283451). The settings on record: mRNA level, 48 h; actives raise or lower the signal. The essentials: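 Differentiated HepaRG cells exposed 48 h in serum-free induction medium to eight half-log concentrations from 100 uM top, 0.5% DMSO, duplicates. CCND1 mRNA measured by Fluidigm TaqMan qRT-PCR, normalised to ACTB, GAPDH, POLR2A; bidirectional fit.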

Read-out in assay [8]: catalase (CAT), CAT (gene 847)
Kind of assay: LTEA_HepaRG_CAT: Life Technologies and Expression Analysis (LTEA) Assay for catalase (CAT) using HepaRG (AID 2283452). The settings on record: mRNA level, 48 h; actives raise or lower the signal. The essentials:
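Differentiated HepaRG cells in serum-free induction medium were dosed 48 h in duplicate, eight half-log concentrations from 100 uM in 0.5% DMSO. Transcript measured by TaqMan qRT-PCR, normalised to ACTB/GAPDH/POLR2A, fitted bidirectionally against DMSO.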

Read-out in assay [9]: flavin-containing dimethylaniline monooxygenases 3 (FMO3), FMO3 (gene 2328)
Kind of assay: LTEA_HepaRG_FMO3: Life Technologies and Expression Analysis (LTEA) Assay for flavin-containing dimethylaniline monooxygenases 3 (FMO3) using HepaRG (AID 2283453). As to conditions: mRNA level, 48 h; actives raise or lower the signal. The essentials:
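FMO3 transcript quantified by TaqMan qRT-PCR against three housekeeping genes after 48 h chemical exposure of HepaRG cells. Eight-point half-log series, top 100 uM, 0.5% DMSO vehicle; phenobarbital 1mM induction control; up- or down-regulation fitted.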

Read-out in assay [10]: Cytochrome P450 (CYP1A1), CYP1A1 (gene 1543)
Kind of assay: LTEA_HepaRG_CYP1A1: Life Technologies and Expression Analysis (LTEA) Assay for Cytochrome P450 (CYP1A1) using HepaRG (AID 2283454). As to conditions: mRNA level, 48 h; actives raise or lower the signal. A digest of the protocol: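 Differentiated human HepaRG cells, after 48 h plating, exposed in duplicate for 48 h in serum-free induction medium to 8 half-log concentrations up to 100 uM in 0.5% DMSO. CYP1A1 mRNA by qRT-PCR, normalized to ACTB/GAPDH/POLR2A; bidirectional fit versus DMSO.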

Read-out in assay [11]: CFLAR gene, CFLAR (gene 8837)
Kind of assay: LTEA_HepaRG_CFLAR: Life Technologies and Expression Analysis (LTEA) Assay for CFLAR gene using HepaRG (AID 2283455). The settings on record: mRNA level, 48 h; actives raise or lower the signal. A digest of the protocol:
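Gain- or loss-of-signal changes in CFLAR transcript were fitted bidirectionally relative to 0.5% DMSO. Cells (HepaRG, duplicate wells) were dosed for 48 h across eight half-log concentrations topping at 100 uM; quantitation by TaqMan qRT-PCR.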

Read-out in assay [12]: Forkhead box O1 (FOXO1), FOXO1 (gene 2308)
Kind of assay: LTEA_HepaRG_FOXO1: Life Technologies and Expression Analysis (LTEA) Assay for Forkhead box O1 (FOXO1) using HepaRG (AID 2283456). The settings on record: mRNA level, 48 h; actives raise or lower the signal. The essentials:
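Using one lot of HepaRG hepatic cells kept in 0.5% DMSO, the team applied test chemicals in duplicate, half-log dilutions from 100 uM, for 48 h. Expression, normalised to ACTB/GAPDH/POLR2A, was compared with vehicle in either direction.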

Read-out in assay [13]: growth arrest and DNA damage 45 (GADD45A), GADD45A (gene 1647)
Kind of assay: LTEA_HepaRG_GADD45A: Life Technologies and Expression Analysis (LTEA) Assay for growth arrest and DNA damage 45 (GADD45A) using HepaRG (AID 2283458). As to conditions: mRNA level, 48 h; actives raise or lower the signal. The essentials: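 Transcript induction or loss, quantified by TaqMan qRT-PCR against three housekeeping genes, is the read-out. HepaRG cells received chemicals for 48 h across eight half-log concentrations from 100 uM in 0.5% DMSO; gain and loss fitted relative to DMSO.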

Read-out in assay [14]: Forkhead box O3 (FOXO3), FOXO3 (gene 2309)
Kind of assay: LTEA_HepaRG_FOXO3: Life Technologies and Expression Analysis (LTEA) Assay for Forkhead box O3 (FOXO3) using HepaRG (AID 2283459). As to conditions: mRNA level, 48 h; actives raise or lower the signal. A digest of the protocol: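 Gene-expression endpoint: FOXO3 transcript level by qRT-PCR in HepaRG cultures treated 48 h with chemicals up to 100 uM (half-log, 0.5% DMSO vehicle).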

Read-out in assay [15]: ABC Transporter (ABCB1), ABCB1 (gene 5243)
Kind of assay: LTEA_HepaRG_ABCB1: Life Technologies and Expression Analysis (LTEA) Assay for ABC Transporter (ABCB1) using HepaRG (AID 2283460). As to conditions: mRNA level, 48 h; actives raise or lower the signal. A digest of the protocol:
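Human liver HepaRG line treated 48 h with up to 100 uM compound (eight half-log points, 0.5% DMSO); ABCB1 mRNA change fitted bidirectionally against DMSO controls.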

Read-out in assay [16]: growth arrest and DNA damage 45 (GADD45B), GADD45B (gene 4616)
Kind of assay: LTEA_HepaRG_GADD45B: Life Technologies and Expression Analysis (LTEA) Assay for growth arrest and DNA damage 45 (GADD45B) using HepaRG (AID 2283461). As to conditions: mRNA level, 48 h; actives raise or lower the signal. A digest of the protocol:
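Differentiated human HepaRG cells in serum-free induction medium exposed 48 h in duplicate to eight concentrations, top 100 uM, half-log steps, 0.5% DMSO. GADD45B mRNA by TaqMan qRT-PCR, normalized to ACTB, GAPDH, POLR2A; bidirectional fit versus DMSO.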

Read-out in assay [17]: ABC Transporter (ABCC3), ABCC3 (gene 8714)
Kind of assay: LTEA_HepaRG_ABCC3: Life Technologies and Expression Analysis (LTEA) Assay for ABC Transporter (ABCC3) using HepaRG (AID 2283462). As to conditions: mRNA level, 48 h; actives raise or lower the signal. A digest of the protocol: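 Differentiated human HepaRG cells exposed 48 h in serum-free induction medium, 0.5% DMSO vehicle, 8-point half-log series to 100 uM in duplicate. ABCC3 mRNA by qRT-PCR, normalised to ACTB, GAPDH, POLR2A; bidirectional fit vs DMSO.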

Read-out in assay [18]: ABC Transporter (ABCB11), ABCB11 (gene 8647)
Kind of assay: LTEA_HepaRG_ABCB11: Life Technologies and Expression Analysis (LTEA) Assay for ABC Transporter (ABCB11) using HepaRG (AID 2283463). As to conditions: mRNA level, 48 h; actives raise or lower the signal. The essentials:
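Using HepaRG cultures held in 0.5% DMSO, chemicals were tested at half-log dilutions from 100 uM for 48 h. Induction or suppression of ABCB11 mRNA, normalized to ACTB, GAPDH and POLR2A, was fitted bidirectionally against vehicle.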

Read-out in assay [19]: ABC Transporter (ABCC2), ABCC2 (gene 1244)
Kind of assay: LTEA_HepaRG_ABCC2: Life Technologies and Expression Analysis (LTEA) Assay for ABC Transporter (ABCC2) using HepaRG (AID 2283464). The settings on record: mRNA level, 48 h; actives raise or lower the signal. A digest of the protocol: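 Differentiated HepaRG cells in serum-free induction medium exposed 48 h to eight half-log concentrations up to 100 uM, 0.5% DMSO, in duplicate. ABCC2 mRNA measured by qRT-PCR (TaqMan, Fluidigm), normalized to ACTB, GAPDH and POLR2A. Fitted in both directions against DMSO.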

Read-out in assay [20]: Broad substrate specificity ATP-binding cassette transporter ABCG2 (Homo sapiens) (UniProt Q9UNQ0)
Kind of assay: LTEA_HepaRG_ABCG2: Life Technologies and Expression Analysis (LTEA) Assay for ABC Transporter (ABCG2) using HepaRG (AID 2283465). As to conditions: mRNA level, 48 h; actives raise or lower the signal. The essentials: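 Gene expression of ABCG2 in HepaRG liver cells is quantified by qRT-PCR following 48 h exposure across an eight-point series topping at 100 uM. Values come from bidirectional fitting relative to DMSO vehicle.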

Fatty acid synthase (Homo sapiens), sequence (P49327 whole entry, looked up): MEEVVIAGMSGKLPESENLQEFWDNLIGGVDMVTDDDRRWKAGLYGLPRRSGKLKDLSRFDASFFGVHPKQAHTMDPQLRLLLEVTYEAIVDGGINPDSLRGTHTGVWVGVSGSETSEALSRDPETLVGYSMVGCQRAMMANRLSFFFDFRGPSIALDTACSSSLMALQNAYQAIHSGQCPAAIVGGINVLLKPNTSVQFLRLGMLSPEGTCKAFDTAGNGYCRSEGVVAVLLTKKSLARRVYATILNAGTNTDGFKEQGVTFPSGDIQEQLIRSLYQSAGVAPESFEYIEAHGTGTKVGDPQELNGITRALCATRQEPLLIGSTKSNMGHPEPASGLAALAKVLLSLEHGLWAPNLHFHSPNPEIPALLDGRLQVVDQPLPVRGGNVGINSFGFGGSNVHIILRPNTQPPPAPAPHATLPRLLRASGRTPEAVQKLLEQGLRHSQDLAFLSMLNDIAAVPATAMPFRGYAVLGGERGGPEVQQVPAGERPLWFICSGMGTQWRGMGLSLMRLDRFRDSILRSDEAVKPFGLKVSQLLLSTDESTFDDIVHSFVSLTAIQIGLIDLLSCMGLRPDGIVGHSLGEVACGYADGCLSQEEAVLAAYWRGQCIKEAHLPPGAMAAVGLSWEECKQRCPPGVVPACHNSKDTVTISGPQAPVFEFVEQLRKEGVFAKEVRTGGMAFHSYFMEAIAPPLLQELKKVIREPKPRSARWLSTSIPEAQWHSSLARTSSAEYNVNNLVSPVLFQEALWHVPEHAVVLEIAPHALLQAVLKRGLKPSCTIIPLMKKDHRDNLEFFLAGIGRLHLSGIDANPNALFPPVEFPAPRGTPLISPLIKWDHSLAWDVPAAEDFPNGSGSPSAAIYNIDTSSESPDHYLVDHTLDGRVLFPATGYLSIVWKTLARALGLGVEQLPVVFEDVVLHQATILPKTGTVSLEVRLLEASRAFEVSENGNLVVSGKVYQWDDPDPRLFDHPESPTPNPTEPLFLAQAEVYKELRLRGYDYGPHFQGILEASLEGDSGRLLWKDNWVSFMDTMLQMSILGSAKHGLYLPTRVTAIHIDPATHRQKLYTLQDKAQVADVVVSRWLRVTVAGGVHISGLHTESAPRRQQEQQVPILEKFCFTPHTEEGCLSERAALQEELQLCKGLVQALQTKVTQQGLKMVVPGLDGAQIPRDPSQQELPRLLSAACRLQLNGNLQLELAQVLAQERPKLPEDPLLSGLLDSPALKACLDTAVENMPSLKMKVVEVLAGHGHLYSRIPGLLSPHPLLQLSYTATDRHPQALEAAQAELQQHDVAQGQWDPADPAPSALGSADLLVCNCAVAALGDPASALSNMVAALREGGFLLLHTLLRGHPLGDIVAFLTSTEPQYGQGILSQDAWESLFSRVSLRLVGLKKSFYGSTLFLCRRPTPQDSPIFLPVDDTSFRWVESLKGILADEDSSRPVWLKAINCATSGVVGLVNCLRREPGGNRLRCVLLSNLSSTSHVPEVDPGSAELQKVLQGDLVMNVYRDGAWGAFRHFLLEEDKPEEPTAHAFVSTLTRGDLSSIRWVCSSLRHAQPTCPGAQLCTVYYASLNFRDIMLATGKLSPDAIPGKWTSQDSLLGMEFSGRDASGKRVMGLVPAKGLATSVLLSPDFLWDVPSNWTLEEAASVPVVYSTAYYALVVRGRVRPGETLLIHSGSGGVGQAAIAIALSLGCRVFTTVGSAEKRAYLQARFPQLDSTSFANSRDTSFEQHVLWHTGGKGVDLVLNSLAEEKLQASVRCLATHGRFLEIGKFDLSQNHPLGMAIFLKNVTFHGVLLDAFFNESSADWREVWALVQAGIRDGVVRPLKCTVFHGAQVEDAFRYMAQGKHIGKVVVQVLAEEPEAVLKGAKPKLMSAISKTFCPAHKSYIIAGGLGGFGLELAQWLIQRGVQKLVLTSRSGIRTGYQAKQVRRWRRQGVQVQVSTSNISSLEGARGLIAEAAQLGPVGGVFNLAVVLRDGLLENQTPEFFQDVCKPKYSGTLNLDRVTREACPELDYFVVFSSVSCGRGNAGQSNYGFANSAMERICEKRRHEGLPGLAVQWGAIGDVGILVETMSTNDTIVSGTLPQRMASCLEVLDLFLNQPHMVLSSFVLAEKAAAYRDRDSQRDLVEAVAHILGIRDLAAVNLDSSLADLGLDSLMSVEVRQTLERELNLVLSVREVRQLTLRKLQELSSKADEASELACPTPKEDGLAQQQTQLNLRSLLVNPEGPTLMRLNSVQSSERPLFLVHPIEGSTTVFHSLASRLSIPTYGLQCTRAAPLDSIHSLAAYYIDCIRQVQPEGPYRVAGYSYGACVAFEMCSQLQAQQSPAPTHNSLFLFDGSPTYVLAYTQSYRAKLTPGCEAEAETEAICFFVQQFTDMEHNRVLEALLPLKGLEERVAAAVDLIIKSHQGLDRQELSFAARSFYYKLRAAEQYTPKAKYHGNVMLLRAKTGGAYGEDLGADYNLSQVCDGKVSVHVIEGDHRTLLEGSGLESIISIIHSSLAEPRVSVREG
Broad substrate specificity ATP-binding cassette transporter ABCG2 (Homo sapiens), sequence (Q9UNQ0 whole entry, looked up): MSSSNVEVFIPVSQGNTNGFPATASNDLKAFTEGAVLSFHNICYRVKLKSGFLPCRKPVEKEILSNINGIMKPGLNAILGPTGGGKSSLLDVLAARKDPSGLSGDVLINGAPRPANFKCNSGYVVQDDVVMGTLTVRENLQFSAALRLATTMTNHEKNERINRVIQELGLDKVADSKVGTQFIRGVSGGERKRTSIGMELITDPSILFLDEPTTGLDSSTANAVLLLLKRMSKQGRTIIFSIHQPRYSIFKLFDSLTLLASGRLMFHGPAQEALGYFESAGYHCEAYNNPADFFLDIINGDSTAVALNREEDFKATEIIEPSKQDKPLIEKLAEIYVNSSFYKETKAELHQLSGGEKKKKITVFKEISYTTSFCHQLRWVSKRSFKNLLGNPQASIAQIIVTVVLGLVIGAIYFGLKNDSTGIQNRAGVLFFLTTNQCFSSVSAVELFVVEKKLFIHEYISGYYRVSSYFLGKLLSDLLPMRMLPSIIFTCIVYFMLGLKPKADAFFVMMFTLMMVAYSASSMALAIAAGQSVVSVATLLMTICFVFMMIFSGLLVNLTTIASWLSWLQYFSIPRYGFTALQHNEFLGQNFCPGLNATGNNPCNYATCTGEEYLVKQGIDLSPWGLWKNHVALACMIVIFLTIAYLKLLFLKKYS

As to `Cc1ccc(OP(=O)(Oc2ccc(C)cc2)Oc2ccc(C)cc2)cc1` (tested in a mixture with another compound), the AC50 was 24 µM (active) in [1] and 7.7 µM (active) in [3]. Also, the result in assay [2] was inactive.

As for `N#CCCCCC#N`, the compound was called inactive in assay [4], in [5], in assay [6], in [7], in [8] and in [9]. For the same compound, the outcome in assay [10], in [11], in assay [12], in [13], in [14] and in assay [15] was inactive. For the same compound, the result in assay [16], in assay [17], in [18], in assay [19] and in assay [20] was inactive.

Consider `CC1(C)[C@H](C(=O)O[C@H](C#N)c2cccc(Oc3ccccc3)c2)[C@@H]1C=C(Br)Br`, for which the AC50 in [1] is 23.9 µM (active); in assay [2], 0.729 µM (active). In assay [3], the outcome was inactive.

For `O=[N+]([O-])c1ccc(Cl)cc1`, the call in assay [4], in assay [5], in assay [6], in [7], in [8] and in assay [9] was inactive. Further, the outcome in [11], in assay [12], in assay [13], in [14], in assay [15] and in assay [16] was inactive. In addition, the outcome in assay [17], in assay [18], in assay [19] and in assay [20] was inactive. In [10], the AC50 was 37.8 µM (active).

Turning to `O=C(CCl)c1ccccc1`, the compound was classed as inactive in assay [4], in assay [5], in assay [6], in assay [7], in [8] and in assay [9]. In addition, the outcome in assay [10], in assay [11], in [12], in assay [13], in [14] and in assay [15] was inactive. For the same compound, the outcome in assay [16], in assay [17], in [18], in [19] and in [20] was inactive.

Take `CC(C)CCCCCCCOP(=O)(Oc1ccccc1)Oc1ccccc1`: the half-maximal activity concentration (AC50) in assay [2] was 5.15 µM (active). Further, the result in assay [3] was inactive.

Take `CNC(=N[N+](=O)[O-])NCC1CCOC1` (stereo not given): in assay [1], the result was inactive.
